# Source: PubChem BioAssay (EPA / NIEHS)
# Calls of active or inactive are those of the source. How the source made its calls: active means hit-call score of the fitted dose curve at least 0.9, where 1 is the maximum; inactive means score below 0.9.
# Legend:
# [1] = IUF_NPC1b_proliferation_BrdU_72hr: Leibniz Research Institute for Environmental Medicine (IUF) 72-hour Neural Progenitor Cell Bromodeoxyuridine (BrdU) Proliferation Assay (NPC1b) (AID 2284207)
# Outline: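 hNPC spheres (primary, GW 16-19 fetal cortex), single sphere/well, EGF+FGF medium; 72 h compound, no renewal; BrdU pulse last 16 h; luminescent ELISA; activity vs DMSO baseline; growth-factor withdrawal as positive control.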
# [2] = IUF_NPC1a_proliferation_area_72hr: Leibniz Research Institute for Environmental Medicine (IUF) 72-hour Neural Progenitor Cell Proliferation Area Assay (NPC1a) (AID 2284208)
# Method: IUF_NPC1 is a cell-based, multiplexed assay that uses hNPC, a human primary neural progenitor cells, with measurements taken at 72 hours after chemical dosing in a 96-well plate. Human neural progenitor cells (hNPC) are generated from human fetal brain cortex at gestational week (GW) 16-19. Grown in suspension culture and under proliferative conditions (proliferation media and growth factors), these cells represent neural progenitor cell proliferation. In the NPC1 assay, hNPC's are exposed to the test compound for 72h. Cell proliferation is assessed as an increase in sphere area using automated phase contrast imaging and as incorporation of Bromodeoxyuridine (BrdU) during DNA synthesis using a luminescence-based cell proliferation ELISA. In parallel, the cell viability is assessed using an alamar blue viability assay and the cytotoxicity using a lactate dehydrogenase dependent membrane integrity assay.IUF_NPC1a_proliferation_area_72hr is one of 4 assay components measured from the IUF_NPC1 assay. It is designed to measure cell proliferation as assessed by an increase in sphere area over 72 h using automated phase contrast imaging.Data from the IUF_NPC1a_proliferation_area component was analyzed at the endpoint IUF_NPC1a_proliferation_area in the positive analysis fitting direction relative to DMSO as the negative control and baseline of activity. […]
# [3] = IUF_NPC1_viability_72hr: Viability Assessment at 72 hours in the Leibniz Research Institute for Environmental Medicine (IUF) Neural Progenitor Cell Proliferation Assay (NPC1) (AID 2284209)
# Outline: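 Each well receives one 0.3 mm progenitor sphere from fetal brain cortex; test chemical is added at plating and left three days. Viability comes from alamar blue fluorescence, multiplexed with LDH and BrdU readouts in the same well.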
SMILES,AC50 [1],outcome [2],outcome [3],outcome [1]
O=C1O[C@H]([C@@H](O)CO)C(O)=C1O,215 nM (active),inactive,inactive,–
CC(C)(c1cc(Br)c(O)c(Br)c1)c1cc(Br)c(O)c(Br)c1,–,inactive,inactive,inactive
